Source: PubChem BioAssay (National Center for Advancing Translational Sciences (NCATS))
An excerpt weighted towards active compounds, which were near 7.9% of everything screened.
KB-3-1 tox: qHTS assay for MDR1-selective chemotherapeutics: Primary screen using the parental adenocarcinoma cell KB-3-1. KB-3-1 viability, CellTiter-Glo ATP luminescence, 72 h. Potency, µM (titrated, usually from 46.1 µM), hits mostly cytotoxic. 400,000 compounds, 1.4% hits. AID 1347075, 2019; also: % is scaled to controls: 0 for no effect and ±100 for the full control effect; nearly all actives have a fitted effect of over 60% in size
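KB-3-1 cells, DMEM (no phenol red) + 10% FBS; compound by pin transfer, 72 h, 37 °C. Readout: CellTiter-Glo luminescence after 10 min. Data normalized, curve-fitted.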
KB-V1 cytotox: qHTS assay for MDR1-selective chemotherapeutics: Primary screen using the drug-selected MDR subline cells KB-V1 | KB-V1 MDR cells viability, CellTiter-Glo, 72 h | Potency, µM (series often up to 46.1 µM), actives largely listed as cytotoxic | 400,000 compounds, 3.4% hits; also: % is scaled to controls: 0 for no effect and ±100 for the full control effect; nearly all actives have a fitted effect of over 60% in size
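qHTS viability screen in drug-selected KB-V1 MDR cells: 72 h compound treatment at 37 degrees C, ATP luminescence end point.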
HT1080NT lethal: qHTS for induction of synthetic lethality in tumor cells producing 2HG: qHTS for the HT-1080-NT fibrosarcoma cell line; HT-1080-NT fibrosarcoma viability, CellTiter-Glo ATP luminescence, 48 h; Potency, µM (doses to about 46.1 µM), for the others: top-dose activity, negative = less viability, most hits filed as cytotoxic; 360,000 compounds, 1.6% hits;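 also: NT is the 2HG producing partner of a matched IDH1 knockdown line; 0% = DMSO-treated cells and -100% = media-only wells without cells; nearly all actives have a fitted effect of over 55% in size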
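Toxicity toward the 2HG-producing NT line was scored as %Activity, normalised to DMSO and no-cell wells, from CellTiter-Glo luminescence after 48 hours' treatment.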
HT1080 IDH1KD tx: qHTS for induction of synthetic lethality in tumor cells producing 2HG: qHTS for the HT-1080-IDH1KD cell line; 360,000 compounds, 2% hits; Potency, µM (doses to about 46.1 µM), without a hit: at the highest dose activity, negative = toxicity, most hits filed as cytotoxic; AID 686971, 2013; HT-1080 IDH1 knockdown viability, ATP luminescence, 48 h;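 also: 0% = DMSO wells and -100% = cell-free medium wells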
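Cytotoxicity counter-line: IDH1KD HT-1080, 48 h, CellTiter-Glo. Curves classed by r2, magnitude and activity.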
SW480 rerep: A quantitative high throughput screen for small molecules that induce DNA re-replication in SW480 colon adenocarcinoma cells; SW480 DNA re-replication, Hoechst DNA content imaging, 48 h; Potency, µM (series often up to 46.1 µM), inactives show at the highest dose re-replication activation, actives largely listed as activators; 340,000 compounds, 1.8% hits; also: % of control where 0% means no effect; nearly all actives have a fitted effect of over 55% in size
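First, 250 cells per well were seeded. Next, compound or vehicle (23 nL) was pinned in, plates sat 48 hr at 37 C. Finally Hoechst was added for 40 min before fluorescence scanning.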
MCF10A rerep: A quantitative high throughput screen for small molecules that induce DNA re-replication in MCF 10a normal breast cells; AID 624296, 2012; MCF 10A DNA re-replication, Hoechst nuclear intensity, 48 h; Potency, µM (doses to about 46.1 µM), without a hit: at the highest dose activity, positive = re-replication, actives largely listed as activators; 350,000 compounds, 2.9% hits; also: % of control where 0% means no effect; nearly all actives have a fitted effect of over 50% in size
Starred values were filed as active, the others as inactive; i = inactive; ? = inconclusive; nt = not tested or not shown; ! = not confirmed by another sample. Calls follow the shape of the dose curve; as a rule, active = well fitted curve in the direction sought with a large enough effect; inconclusive = small, poorly fitted or top-dose-only effect, or another doubt; inactive = no such curve, though single readings can be large; an effect the other way counts as inactive or inconclusive. Potency is read from the fitted curve at half-maximal effect.

SMILES | KB-3-1 tox | KB-V1 cytotox | HT1080NT lethal | HT1080 IDH1KD tx | SW480 rerep | MCF10A rerep
Cc1cccc(NS(=O)(=O)c2cccs2)c1 | i | i | 1% | 4% | -5% | -2%
Cc1c2cnn(CC(=O)NCCc3ccccc3)c(=O)c2c(C)n1Cc1ccccc1Cl | i | i | nt | nt | nt | nt
O=C(Nc1ccc2c(c1)OCO2)c1ccc(NC2CC2)c([N+](=O)[O-])c1 | ? | 15µM* | ? | -24% | ? | ?
Cc1cc(C)cc(NC(=O)c2ccc(CN3CCc4ccccc4C3)cc2)c1 | ? | ? | ? | 12µM* | -2% | 21µM*
Cc1cc2n(n1)CCCN2C(=O)Nc1ccc(Cl)cc1 | i | i | nt | nt | nt | nt
Cc1ccc(C(=O)c2cc([N+](=O)[O-])ccc2N2CCCCC2)cc1 | i | ? | 0.82µM* | 0.92µM* | 0.58µM* | ?
CCOc1ccccc1NC(=O)c1sc2nc3n(c(=O)c2c1C)CCCCC3 | i | i | nt | nt | nt | nt
O=C(Nc1cccc(NC(=O)c2cccs2)c1)c1ccc([N+](=O)[O-])o1 | 16µM* | ? | 10µM* | 23µM* | ? | 19%
COC(=O)Nc1nc(C)c(C(=O)c2ccccc2)s1 | ? | 7.3µM* | ? | ? | 15µM* | 9.2µM*
Cc1c(C(=O)Nc2ccccc2-c2ccccc2)cccc1[N+](=O)[O-] | i | 15µM* | -1% | -3% | -12% | 18%
CC(C)N(Cc1ccccc1)C(=O)c1nc(-c2ccc(Cl)cc2)n2c1CCCCC2 | i | 16µM* | nt | nt | nt | nt
N#CC(C(=O)NCCc1ccccc1)c1nc2ccccc2nc1N1CCOCC1 (stereo not given) | i | ? | 19% | 11% | -4% | 0%
O=C(CSc1ccc(Cl)cc1)N/N=C/c1ccc([N+](=O)[O-])o1 | i | i | -25% | -30% | 21µM* | 9.2µM*
CCCC1=Nc2cc(C(=O)NC(C)c3ccccc3)ccc2Sc2ccc(C)cc21 (stereo not given) | i | i | nt | nt | nt | nt
CC(=NO)C1CCC2C3CCC4CC(=NO)CCC4(C)C3C(C)(O)CC12C (stereo not given) | i | 12µM* | 9% | 16% | 3% | 28%
COc1ccc(C2c3cccn3CCN2S(=O)(=O)c2ccc([N+](=O)[O-])cc2)cc1 (stereo not given) | i | i | nt | nt | nt | nt
COc1ccc(NC(=O)CCN(c2ccc(OC)cc2)S(=O)(=O)c2ccc(C)c(C)c2)cc1 | i | 8.2µM* | -6% | -3% | 8% | 9%
CCC(=O)OCC(=O)c1cc(C)n(-c2ccc(Br)cc2)c1C | ? | 15µM* | -7% | -13% | 0% | -6%
COC(=O)c1cn(C(=O)c2ccc(OC)cc2)c2ccccc12 | ? | i | ? | 4.6µM* | 2.3µM* | 5.8µM*
Cc1cc(C)c2nc(NNC(=O)c3ccc(S(=O)(=O)N4CCCCC4)cc3)sc2c1 | ? | i | ? | ? | ? | ?
CCOC(=O)c1cc(OC(=O)c2ccc(Cl)cc2)n(-c2ccccc2)n1 | i | i | nt | nt | nt | nt
CN(CCO)c1cc(Sc2nc3ccccc3s2)c2nonc2c1[N+](=O)[O-] | ? | i | 6.3µM* | 5µM* | 13% | ?
C/C(=N\NC(=O)c1nnn(-c2nonc2N)c1CN1CCCCC1)c1ccccc1O | ? | i | ? | ? | 15µM* | 13%
Cc1cccc(NC(=O)CNC(=O)[C@H]2O[C@@H](n3ccc(N)nc3=O)[C@H](O)[C@@H]2O)c1C | i | i | 25% | 21% | nt | nt
Cc1cccc(NC(=O)CN2CCC(C(=O)c3ccc4c(c3)OCCO4)CC2)c1 | ? | 12µM* | -5% | -7% | 2% | 26%
SMILES | KB-3-1 tox | KB-V1 cytotox | HT1080NT lethal | HT1080 IDH1KD tx | SW480 rerep | MCF10A rerep
O=C(Cn1cc(S(=O)(=O)c2ccccc2)c(=O)c2cc3c(cc21)OCO3)Nc1ccc(Cl)cc1 | i | i | nt | nt | nt | nt
O=c1c2c(nc3c(-c4ccccc4)c[nH]n13)CCCC2 | 21µM* | ? | -6% | -8% | 3% | -1%
COc1cccc(C2=CC(c3ccc(OC)c(OC)c3OC)n3ncnc3N2)c1 (stereo not given) | i | i | nt | nt | nt | nt
Cc1ccn2c(Nc3ccccc3C)c(-c3ccncc3)nc2c1 | i | 23µM*! | -1% | 7% | ? | 0%
Cc1[nH]c(=O)c(C#N)cc1-c1csc(-c2ccccc2)n1 | ? | i | -3% | -1% | 12% | ?
Cc1cc(C)c(OCC(=O)Nc2ccccc2N2CCCCC2)c(C)c1 | i | 16µM* | -3% | -14% | ? | 17%
CC(C)C[C@@H]1CN(CCCC[C@H]2CNC(=O)C(=O)N2CCC2CCCCC2)C(=O)C(=O)N1CCC1CCCCC1 | ? | i | -13% | 9% | nt | nt
N=c1c(C(=O)NCCc2ccccc2)cc2c(=O)n3ccccc3nc2n1CCCN1CCOCC1 | i | ? | -29% | -21% | 5.2µM* | ?
CCOc1ccc(CNC(=O)c2cccc(NC(=O)C3=C(C)OCCS3)c2)cc1 | i | i | -3% | -6% | -5% | -4%
